Laboratory results as given in PubChem BioAssay AID1220 (Sanford-Burnham Center for Chemical Genomics, 2008).
The whole screen tested about 190,000 compounds, of which about 1,300 (0.68%) were called active. What follows is part of a selection rich in actives, with near analogues and random picks from the rest. A number with no mark means an inactive call. No stated cut-off is given here; in the data, active means inhibition above about 50%; inactive means the rest.

molecular target: Mannose-6-phosphate isomerase (Homo sapiens) (UniProt P34949); experiment: human PMI inhibitors, high substrate, primary screen, biochemical, fluorescence intensity, high mannose 6-phosphate (AID 1220); details: recombinant PMI enzyme, coupled fluorescence intensity; at 20 µM; active compounds read high
Sequence (P34949 whole entry, looked up): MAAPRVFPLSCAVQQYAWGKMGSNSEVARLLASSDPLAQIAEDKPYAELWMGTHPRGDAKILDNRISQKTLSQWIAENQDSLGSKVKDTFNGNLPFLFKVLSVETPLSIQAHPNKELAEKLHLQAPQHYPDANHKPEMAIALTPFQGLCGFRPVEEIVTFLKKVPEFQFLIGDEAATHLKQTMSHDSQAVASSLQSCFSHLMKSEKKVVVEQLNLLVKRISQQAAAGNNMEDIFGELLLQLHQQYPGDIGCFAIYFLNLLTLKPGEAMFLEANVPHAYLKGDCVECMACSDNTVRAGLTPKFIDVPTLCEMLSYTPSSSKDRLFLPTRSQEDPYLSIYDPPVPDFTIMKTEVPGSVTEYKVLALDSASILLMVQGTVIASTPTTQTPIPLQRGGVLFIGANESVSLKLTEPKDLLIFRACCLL

Point of comparison: `CN(C(=O)c1ccccc1)c1ccc(OCC(=O)NC2CCS(=O)(=O)C2)cc1` (centres undefined), inhibition 11.6%. Against it:
- CN(c1ncc(C(F)(F)F)cc1Cl)N1C(=O)c2cccc([N+](=O)[O-])c2C1=O — lower, 6.1%
- Clc1cc(Cl)cc(C2=NCCC(c3ccccc3)O2)c1 (centres undefined) — higher, 15.6%
- CC1(C)CC(=O)C2=C(C1)OC(N)=C(C#N)C2c1ccccc1[N+](=O)[O-] (centres undefined) — higher, 47.5%
- O=C(O)CN(c1ccc2c(c1)OCCO2)S(=O)(=O)c1ccccc1 — lower, -2.6%
- COc1ccc(OCC(=O)NC(CC(=O)O)c2ccc(OC)c(OC)c2)cc1 (centres undefined) — lower, -11.4%
- Cc1c(Br)c(=O)oc2c(Br)c(O)c(O)cc12 — lower, -33.8%
- Cc1c(Br)c(=O)oc2c(Br)c(O)ccc12 — lower, -8.7%
- Cc1cccc(C(c2c(C)nn(-c3ccccc3)c2N)c2c(C)nn(-c3ccccc3)c2N)c1 — higher, 16.3%
- O=C(NC1CCCCC1)c1cc(Cl)nc2ccccc12 — lower, 1.4%
- O/N=C/c1cn(-c2ccccc2)nn1 — lower, 6.9%
- Cc1[nH]n(-c2ccccc2)c(=O)c1/C=N/O — lower, 5.9%
- Nc1cc(=O)[nH]c(SCC(=O)Nc2cccc(Cl)c2Cl)n1 — lower, 4.4%
- O=C(CSc1ncn(-c2ccccc2)n1)Nc1nncs1 — lower, 5.2%
- COc1cc(C2C3C(=O)N(Cc4ccccc4)C(=O)C3ON2c2ccccc2)cc(OC)c1OC (centres undefined) — lower, 7.3%
- COc1ccc(C2C3C(=O)N(Cc4ccccc4)C(=O)C3ON2c2ccccc2)c(OC)c1OC (centres undefined) — higher, 15%
- Cc1n[nH]c(C)c1Sc1ccccc1N=Cc1cc(Cl)cc([N+](=O)[O-])c1O — lower, 0.8%
- COc1cc(C=Nc2cccc(C)c2)c(O)c([N+](=O)[O-])c1 — higher, 34%
- COc1ccc(N=Cc2cccc(C)c2O)cc1Cl — lower, 7.9%
- Cc1ccc(N=Cc2c(O)[nH]c3ccccc23)c([N+](=O)[O-])c1 — lower, -4.1%
- Cc1c(N=Cc2ccc(O)c(Br)c2)cccc1[N+](=O)[O-] — higher, 12.1%
- O=[N+]([O-])c1cc(Cc2ccccc2)cc(C=Nc2ccc(N3CCOCC3)cc2)c1O — higher, 38.7%
- COc1cc([N+](=O)[O-])cc2sc(NC(=O)C(C)(C)C)nc12 — higher, 17%
- COc1ccccc1Cn1c(/C=C/c2ccccc2)nc2ccccc21 — lower, 4.9%
- Cc1cccc(-n2nc3c(c2NC(=O)c2ccc(Br)o2)CSC3)c1 — lower, -0.5%
- CCCC(CCC(=O)Nc1cc([N+](=O)[O-])ccc1O)C(=O)O (centres undefined) — lower, 11%
- CC(=O)Nc1ccc(NC(=O)c2cccc3c2-c2ccccc2C3=O)cc1 — lower, -2.8%
- CC(=O)NC(=S)Nc1ccc([N+](=O)[O-])cc1C — lower, -6%
- CC1CCCN(Cc2nc3c(c(=O)n(C)c(=O)n3C)n2CCc2ccccc2)C1 (centres undefined) — lower, 5.2%
- CNC(=O)CSc1nc(N)c2c3c(sc2n1)CCC3 — lower, 7.8%
- CC1=C(C(=O)N2CCOCC2)C(c2cccc(C)c2)NC(=S)N1 (centres undefined) — lower, -12.7%
- O=C1C=C(NCc2ccccc2)c2ccccc2C1=O — lower, 7.9%
- CC1(C)CC(=O)C=C(Nc2ccccc2O)C1 — lower, 7.6%
- O=C1C(Nc2ccccc2)=C/C(=N/S(=O)(=O)c2cccs2)c2ccccc21 — higher, 40.7%
- COC1=C(Nc2ccc(C)cc2)C(=O)c2ccccc2C1=O — lower, -3.1%
- CC1=CC(=O)c2ccccc2C1=O — lower, -13.3%
- Nc1c(O)ccc2c1C(=O)c1ccccc1C2=O — lower, 5.1%
- Cc1ccc(NC2=C(NCCO)C(=O)c3ccccc3C2=O)cc1 — higher, 47.8%
- COC1=C(Nc2ccccc2)C(=O)c2ccccc2C1=O — lower, 4.1%
- CC(C)(C)n1nnnc1SCC(=O)Nc1nn(-c2ccccc2)nc1C(N)=O — lower, 0.7%
- CN(C(=O)COc1ccccc1)c1nnc(-c2cccnc2)s1 — lower, -0.3%
- Cc1ccccc1NC(=O)c1c2c(nc3ccccc13)CCC2 — lower, -4.6%
- O=C(O)[C@H]1CCCC[C@H]1C(=O)Nc1cc([N+](=O)[O-])ccc1F — lower, -7.1%
- CCCC(=O)Nc1cc(Cl)ccc1C — lower, -0.2%
- Nc1nc(SCC(=O)Nc2cc(S(=O)(=O)N3CCOCC3)ccc2Cl)n[nH]1 — lower, -10.9%
- COC(=O)c1ccc(CSc2nnc(-c3ccc4c(c3)OCO4)n2-c2ccccc2)o1 — lower, -8.3%
- Cc1ccccc1NC(=S)N1CCN(C(=O)c2ccco2)CC1 — lower, 5.1%
- O=C(C1CCCCN1S(=O)(=O)c1ccccc1)N1CCN(Cc2ccccc2)CC1 (centres undefined) — lower, -3.3%
- CC(=O)N(C(C)=O)n1c(/C=C/c2cccc([N+](=O)[O-])c2)nc2ccccc2c1=O — higher, 15.3%
- CCOC(=O)c1ccc(NC(=O)C(C)N2C(=O)c3ccccc3C2=O)cc1 (centres undefined) — lower, 5%
- CCOC(=O)c1ccc(NC2OC(=O)c3ccccc32)cc1 (centres undefined) — lower, -0.5%
- O=[N+]([O-])c1ccc2cn[nH]c2c1 — lower, 1.3%
- Nc1ccc2[nH]ncc2c1 — higher, 48.1%
- CC(C)Cc1nnc(NC(=O)CSc2nc(N)cc(=O)[nH]2)s1 — lower, -6.4%
- CCCCc1nnc(NC(=O)C(C)Sc2nc(N)cc(=O)[nH]2)s1 (centres undefined) — lower, 0.4%
- C=CCc1ccccc1OCCNCc1ccccc1 — lower, 1%
- Cc1cccc(C(=O)NC2CCN(CC(=O)NCc3cccs3)CC2)c1 — lower, -0.6%
- Cc1ccc(-n2[nH]c3c4c(ccc3c2=O)C(=O)c2ccccc2C4=O)cc1 — higher, 13.1%
- COCCCn1[nH]c2c3c(ccc2c1=O)C(=O)c1ccccc1C3=O — higher, 14.1%
- O=C1c2ccccc2C(=O)c2c1ccc1c(=O)n(-c3ccccc3)[nH]c21 — higher, 30.4%
- Cc1cccc(-n2[nH]c3c4c(ccc3c2=O)C(=O)c2ccccc2C4=O)c1 — higher, 26.4%
- C=CCn1c(SCC(=O)Nc2cccc3ccccc23)nc(O)c(CC)c1=O — lower, -3.4%
- CCn1c(CNc2ccc(F)cc2)nnc1SCC(=O)Nc1ccccc1OC — lower, 4%
- CC(C)(C)NS(=O)(=O)c1ccc(OCC(=O)NCCC2=CCCCC2)cc1 — lower, 1.2%
- COCc1c(C(=O)N/N=C(/C)c2ccccc2)nnn1-c1nonc1N — lower, 6.3%
- COCc1c(C(=O)N/N=C/c2cccc3ccccc23)nnn1-c1nonc1N — lower, -11.8%
- CC(=O)c1ccc(Oc2nc(-c3cccnc3)nc3ccccc23)cc1 — lower, -4.3%
- Cc1ccc(Oc2nc(-c3cccnc3)nc3ccccc23)c([N+](=O)[O-])n1 — lower, 8.5%
- Cc1cc(C(=O)C(=O)O)c(C)n1-c1ccc(Cl)c(Cl)c1 — lower, -3%
- COc1ccc(CCC(=O)N2CC(C)OC(C)C2)cc1 (centres undefined) — lower, 5.2%
- Cc1ccc(C)c(NC(=O)c2nc(-c3ccccc3)n(-c3ccccc3)n2)c1 — higher, 16.2%
- O=[N+]([O-])c1ccc(C[n+]2ccc(Cc3ccccc3)cc2)cc1 — higher, 31.5%
- O=S(=O)(c1ccccc1)N1CCN=C1SCc1ccc(Cl)c(Cl)c1 — lower, -0.5%
- O=S(=O)(c1ccccc1)N1CCN=C1SCc1ccccc1 — lower, -2.3%
- c1ccc(COc2ccc(OCCN3CCCC3)cc2)cc1 — higher, 16.3%
- Cc1cccc(NC(=O)CC2SC(=NC3CCCCC3)NC2=O)c1 (centres undefined) — lower, 7.6%
- Nn1c(COc2ccc(Cl)cc2)n[nH]c1=S — lower, 10.2%
- Cc1ccc(OCc2n[nH]c(=S)n2N)cc1C — lower, 9.3%
- CCOc1ccccc1OCCNC1CCCC1 — lower, -5%
- COCCCNC(=S)Nc1ccc(C)cc1[N+](=O)[O-] — lower, 5.7%
- CC[C@H](C)C(C(=O)N1CCN(C(=O)OC(C)(C)C)CC1)n1cc(C(Cc2ccc(O)cc2)NC(=O)OC(C)(C)C)nn1 (some centres undefined) — lower, 6.3%

In the case of `O=c1oc2c(O)c(O)cc3c(=O)oc4c(O)c(O)cc1c4c23`, the inhibition is reported as 61.2% (active).
`Cn1cc(/C=N\O)nc2c(=O)n(-c3ccccc3)c(=O)nc1-2` was tested, and the inhibition was 56.5% (active).
With `COc1cc(C2C3C(=O)N(Cc4ccccc4)C(=O)C3ON2c2ccccc2)cc(OC)c1O` (centres undefined) the inhibition was 54.2% (active).
For `Cc1ccc(O)c(N=Cc2cc(Cc3ccccc3)cc([N+](=O)[O-])c2O)c1`, the inhibition was 63.3% (active).
In the case of `Cc1ccc(N=Cc2cc(Cc3ccccc3Cl)cc([N+](=O)[O-])c2O)c(O)c1`, the inhibition is reported as 56.5% (active).
For `COc1ccc(N=Cc2cc(Cc3ccccc3Cl)cc([N+](=O)[O-])c2O)cc1OC`, the inhibition was 54.9% (active).
With `O=C1C=C(Nc2ccccc2)C(=O)c2ccccc21` the inhibition was 57.5% (active).
For `O=C1C=C(Nc2ccccc2)c2ccccc2C1=O`, the inhibition was 64.6% (active).
`Cc1ccc(NC2=CC(=O)C(=O)c3ccccc32)cc1` was tested, and the inhibition was 56.2% (active).
For `O=C1C=C(Nc2ccccc2O)c2ccccc2C1=O`, the inhibition was 62.6% (active).
In the case of `CCOC(=O)c1ccc(NC2=CC(=O)C(=O)c3ccccc32)cc1`, the inhibition is reported as 57.3% (active).
`Nc1ccc2cn[nH]c2c1` was tested, and the inhibition was 53.1% (active).
In the case of `CCCCc1nnc(NC(=O)CSc2nc(N)cc(=O)[nH]2)s1`, the inhibition is reported as 51.1% (active).
`CC(C)Cn1[nH]c2c3c(ccc2c1=O)C(=O)c1ccccc1C3=O` was tested, and the inhibition was 60.3% (active).
For `Cc1ccc(C)c(-n2[nH]c3c4c(ccc3c2=O)C(=O)c2ccccc2C4=O)c1`, the inhibition was 58% (active).
`CC(=C/c1ccco1)/C=N/NC(=O)c1nnn(-c2nonc2N)c1CN(C)C` was tested, and the inhibition was 59.6% (active).
For `O=[N+]([O-])c1ncccc1Oc1nc(-c2cccnc2)nc2ccccc12`, the inhibition was 65.8% (active).
`O=S(=O)(c1ccccc1)N1CCN=C1SCc1ccc(Cl)cc1` was tested, and the inhibition was 51.5% (active).
